Here are results for 28 compounds from PubChem BioAssay AID602313 (National Center for Advancing Translational Sciences (NCATS), 2012).

Each structure is given as a SMILES string. In all, about 390,000 compounds went through this assay and about 760 (0.19%) were called active. Where a call stands in place of a potency, no number is given. Roughly 3% stayed inconclusive and do not appear here. The sample holds actives, similar compounds and a random draw of the others, so the mix is not that of the screen. The call rests on the fitted dose curve; in most records, active means well fitted inhibition curve with a large enough effect; inconclusive means small, poorly fitted or top-dose-only effect; inactive means flat fitted curve, though single readings scatter.
Potency means the concentration at half of the fitted maximal effect.

The test can be described thus: qHTS for Inhibitors of Vif-A3F Interactions: qHTS. Further: nearly all actives have a fitted effect of over 65% in size. As to conditions: HeLa A3F-eYFP + Vif (tagged APOBEC3F with the HIV-1 protein that degrades it), YFP fluorescence increase; series mostly up to 46.1 µM. The method in brief:
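Fluorescence increase (Ex 488/Em 500-530) after overnight compound treatment at 37 deg C flags inhibition of Vif-driven A3F-eYFP loss in stable HeLa A3F-eYFP/Vif cells seeded overnight beforehand.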
In general terms: qHTS replaces the single test concentration by a dilution series.
For `CCOCCCNC(=O)c1c(NC(=O)Cc2coc3ccc(C)cc23)sc2c1CCC2`, the Potency result was “inactive”.
`N#CCSc1ccccc1NC(=O)CN1C(=O)NC(CCc2ccccc2)C1=O` (stereo not drawn): the Potency was 25.1 µM (active).
For `Cc1cc(C)cc(NC(c2nnc(-c3cccc(F)c3)o2)c2ccc(F)cc2Cl)c1` (stereo not drawn) the value was “inactive”; for `O=C(OCc1nc2ccccc2[nH]1)C1CCCCC1`, “inactive”.
With `CCOc1cc(C(=O)NCCc2csc3nc(-c4ccc(C)cc4)nn23)cc(OCC)c1OCC`, the Potency result is “inactive”.
For `Cc1ccccc1NC(=O)COc1cccc2c1CCNC2=O` the value was “inactive”; for `CNC(=S)N/N=C/c1ccc(N2CCOCC2)s1`, 1.12 µM (active); for `O=C(NCc1ccccc1)c1ccc2c(c1)nc1n2CCCCC1`, “inactive”.
For `O=C(NC1CC(=O)N(c2ccccc2)C1)c1ccco1` (stereo not drawn) the value was “inactive”.
For `Cc1cccc(-n2c(O)c(C=Nc3ccccc3N)c(=O)[nH]c2=O)c1` the value was “inactive”; for `Fc1ccc(-c2nn(-c3ccccc3Cl)c3c2cnc2ccccc23)cc1`, “inactive”; for `Cc1cn(C)c(CC(=O)NCc2ccc(Cl)cc2)c1C(=O)O`, “inactive”.
Consider `COc1ccc(CNC(=O)c2cc3cccc(OC)c3oc2=O)cc1`, for which the Potency entry was “inactive”.
Take `COc1cc(OC)c(OC)cc1/C=C/c1nc2ccccc2c(=O)n1-c1ccc(Br)c(C)c1`: the Potency result was “inactive”.
Turning to `O=C(N/C(=C/c1ccc(Cl)cc1)C(=O)N1CCCCC1)c1ccco1`, the Potency entry was “inactive”.
The entry for `CCc1cccc(CC)c1NC(=O)Cn1c(=O)c(-c2cc(C)ccc2NC(C)=O)nc2ccccc21` is “inactive”.
As to `Cn1c(=O)c2c(SCC(=O)NCC3CCCO3)nc(-c3ccccc3F)nc2n(C)c1=O` (stereo not drawn), the Potency entry is “inactive”.
For `COc1ccc(/C=C/c2nc(C#N)c(NCc3ccc(F)cc3)o2)cc1OC` the value was “inactive”; for `COc1ccccc1NC(=O)CSc1oc(-c2ccco2)nc1S(=O)(=O)c1ccc(Br)cc1`, “inactive”; for `CC(C)c1ccc(NC(=O)c2ccc(Cn3nc(N4CCN(c5ccccc5)CC4)ccc3=O)o2)cc1`, “inactive”.
For `O=C(Nc1ccc(S(=O)(=O)N2CCC(c3nc4ccccc4s3)CC2)cc1)c1ccccc1F` the value was “inactive”; for `CC1=C(c2ccc(Cl)cc2)S(=O)(=O)N=C1N1CCN(c2cc(C)ccc2C)CC1`, “inactive”.
The entry for `Cc1ccc(NC2=C(c3ccc(C(F)(F)F)cc3)C(=O)c3ccccc32)cc1F` is “inactive”.
Consider `COc1cc(CN(C(=O)c2ccccc2Br)c2ccccn2)cc(OC)c1OC`, for which the Potency entry was “inactive”.
As to `Cc1cccc(-c2nnc(SCC(=O)N3CCCc4ccccc43)o2)c1`, the Potency result is “inactive”.
The entry for `Cc1cccn2c(=O)c(C(=O)NC(C)c3ccccc3)cnc12` (stereo not drawn) is “inactive”; for `O=C(Nc1cccc2c1N(C(=O)c1ccco1)CCC2)c1ccco1` it is “inactive”.
For `O=C1C(Cl)=C(Oc2ccccc2)C(=O)c2ccccc21` the value was 10 µM (active).
